Results published in the supplement of paper PMC5940239.

Legend:
[1] = system: Madurella mycetomatis MM55; conditions: 7 days
[2] = system: Madurella mycetomatis MM55; assay: IC90; higher = less potent; conditions: 7 days
[3] = system: Madurella mycetomatis MM55; assay: percent growth relative to solvent control; higher = less inhibition, active = 20 or less; conditions: 100 µM; 7 days

Compound | IC50 [1] | IC90 [2] | percent growth [3]
Cc1cnc(N2CCN[C@@H](Cc3ccccc3)C2)nc1Oc1ccc(-n2ccnc2)cc1 | 10.7 µM | 20.8 µM | 3.67% (active)
O[C@@H](c1cc(C(F)(F)F)nc2c(C(F)(F)F)cccc12)[C@H]1CCCCN1 | 38.8 µM | 71.5 µM | -1.36% (active)
COc1ccc(-c2nnc3ccc(-c4cccc(C(C)C)c4)cn23)cc1OC | 40.6 µM | 86.2 µM | 2.59% (active)
CNc1nnc(Sc2cnn(-c3ccccc3)c(=O)c2Cl)s1 | 54.9 µM | 90.8 µM | -0.261% (active)
COc1ccccc1OCCCCn1c(C2CC2)nc2ccccc21 | 52.1 µM | 92.7 µM | 2.84% (active)
Cc1ccc2nc(C)c(-c3ccn(Cc4ccccc4)n3)n2c1 | 39.8 µM | 90.8 µM | 2.95% (active)
COc1cc2ncnc(NC3CCN(Cc4ccccc4)CC3)c2cc1OC | 66.6 µM | 92.3 µM | -1.64% (active)
O=C(Nc1nnc(-c2ccc(Cl)cc2)o1)c1cccc(C(F)(F)F)c1 | 10.6 µM | 39.2 µM | 3.76% (active)
O=C(Nc1ccc(N2CCNCC2)nc1)c1oc(-c2ccccc2)nc1C(F)(F)F | 37.9 µM | 85.3 µM | -3.61% (active)
COc1cc(NC(C)CCCN)c2ncccc2c1 (configuration not stated) | 64.5 µM | 92.8 µM | 0.211% (active)
Cc1nc(-c2ccccn2)nc(N2CCC(Cc3ccccc3)C2)c1Cl (configuration not stated) | 5.1 µM | 13.7 µM | 6.94% (active)
Cc1cccc(Cn2ccc(NC(=O)c3ccc4c(c3)OCO4)n2)c1 | 60.1 µM | 90.7 µM | -0.936% (active)
CN1CCCN(C(c2ccccc2)c2ccc(Cl)cc2)CC1 (configuration not stated) | 10.2 µM | 18.6 µM | 2.74% (active)
COc1ccc(OC(C)C(=O)Nc2ccc(Cl)cc2C)cc1 (configuration not stated) | 26.9 µM | 54.5 µM | 0.806% (active)
C[C@H](c1ccc2c(c1)CCCC2)N(C)c1ncc2c(N)nc(N)nc2n1 | 63.7 µM | 91 µM | -2.94% (active)
c1ccc(-c2cc(N3CCCCC3)c3ccccc3n2)nc1 | 60 µM | 92.4 µM | 0.766% (active)
COc1cccc(-n2nnnc2S(C)(=O)=O)c1 | 59.9 µM | 92.6 µM | 1.2% (active)
COc1cncc(-c2cncc(N3CCN(c4ccncc4)CC3)n2)c1 | 28.2 µM | 52.1 µM | -0.286% (active)
CNCCC(Oc1ccc(C(F)(F)F)cc1)c1ccccc1 (configuration not stated) | 10.1 µM | 18.6 µM | 1.78% (active)
COc1ccc(CN2CCOc3ccc(C(C)(O)CN(C)C)cc3C2)cc1C (configuration not stated) | 60.6 µM | 93.5 µM | 2.42% (active)
Cc1nn(C(=O)Nc2cccc(C(F)(F)F)c2)c(C)c1Sc1ncccn1 | 68.5 µM | 94 µM | 1.34% (active)
Cc1ccc2nc(Cl)c(CNCc3cccs3)cc2c1 | 37.5 µM | 54.5 µM | -0.463% (active)
Nc1nccc2ccc(-c3ccc4nccn4c3)cc12 | 53.9 µM | 89.2 µM | -2.88% (active)
CCCCOC(=O)Nc1cc2nc(C3CCCCC3)[nH]c2cc1N1CCCC1 | 11.6 µM | 18.4 µM | 7.67% (active)
C[C@@H]1[C@H](O)[C@@H](C)/C=C/C=C/C=C/C=C/C=C/C=C/C=C/[C@H](O[C@@H]2O[C@H](C)[C@@H](O)[C@H](N)[C@@H]2O)C[C@@H]2O[C@](O)(C[C@@H](O)C[C@@H](O)[C@H](O)CC[C@@H](O)C[C@@H](O)CC(=O)O[C@H]1C)C[C@H](O)[C@H]2C(=O)O | 9.7 µM | 20.1 µM | 7.03% (active)

Compound | IC50 [1] | IC90 [2] | percent growth [3]
NCCN(C(=O)c1ccc(Cl)cc1Cl)c1ccc(OCc2ccc(Cl)cc2)cc1 | 10.5 µM | 17.9 µM | 4.52% (active)
Cc1cccc(-c2nc(Nc3ccncn3)c3sccc3n2)n1 | 35.2 µM | 88.1 µM | 1.77% (active)
c1coc(CNc2nc(N3CCCCC3)nc3ccccc23)c1 | 10.2 µM | 15.5 µM | 1.16% (active)
c1ccc(Oc2ccc(-c3cc(N4CCNCC4)[nH]n3)cc2)cc1 | 35.1 µM | 81.3 µM | 0.718% (active)
O=C(Nc1ccccc1)c1ccc(-c2cc3ccncc3cc2OC2CCNCC2)s1 | 54.3 µM | 87.4 µM | -5% (active)
CCN(CC)CCCCCCNc1cc(OC)cc2c(C)ccnc12 | 9.8 µM | 17.8 µM | -1.36% (active)
COc1ccc(-c2onc(C(F)(F)F)c2-c2ccc(Cl)cc2)c(O)c1 | 8.8 µM | 16.8 µM | 3.39% (active)
O=C([C@@H](c1ccc(Cl)cc1)c1cccnc1)N1CCN(c2ccc(C(F)(F)F)cc2)CC1 | 1.35 µM | 3.4 µM | 4.17% (active)
c1ccc(-c2[nH]c3ccccc3c2C(c2ccccn2)N2CCCC2)cc1 (configuration not stated) | 34.8 µM | 94.6 µM | 5.96% (active)
Cc1ccc2[nH]c(C3CCCNC3)c(-c3ccncc3)c2c1 (configuration not stated) | 52.1 µM | 89.4 µM | 0.356% (active)
Cc1cc(NCCc2ccccc2)nc(NC(=N)Nc2ccc(Cl)cc2)n1 | 10.4 µM | 18.8 µM | -1.87% (active)
Cc1nc(-c2ccccn2)nc(N(C)CCc2ccccc2)c1Cl | 9.25 µM | 17.8 µM | 2.82% (active)
CCc1ccc(S(=O)(=O)Nc2cc(CN3CCN(CCC(C)C)CC3)ccc2C)cc1 | 59.9 µM | 91.5 µM | -0.809% (active)
CN1CCN(c2cc(-c3ccc(F)cc3)nc(-c3ccncc3)n2)CC1 | 37.1 µM | 91.2 µM | 2.98% (active)
O=C(NC1CCN(c2ccnc3ccccc23)C1)c1cccc(C(F)(F)F)c1 (configuration not stated) | 61.6 µM | 94.8 µM | 3.94% (active)
CC(C)n1nc(-c2cc3c(Cl)cccc3[nH]2)c2c(N)ncnc21 | 52.5 µM | 89 µM | -3.21% (active)
CC[P](CC)(CC)=[Au][S][C@H]1O[C@@H](COC(C)=O)[C@H](OC(C)=O)[C@@H](OC(C)=O)[C@@H]1OC(C)=O | 17.1 µM | 45.8 µM | 3.51% (active)
c1ccc(Oc2ccc(-c3cc(CN4CCOCC4)[nH]n3)cc2)cc1 | 65.4 µM | 95.6 µM | 3.77% (active)
CCCc1ccc(S(=O)(=O)Nc2ccc(CN3CCN(CC4CC4)CC3)cc2)cc1 | 63.1 µM | 91.8 µM | -0.983% (active)
NC(CC(=O)c1ccc(Cl)cc1Cl)C(Cl)(Cl)Cl (configuration not stated) | 58.1 µM | 95 µM | 5.11% (active)
Nc1nc2ccc(-c3cncc(Oc4ccc(F)cc4)c3)cc2[nH]1 | 40.7 µM | 85.8 µM | -2.72% (active)
COc1ccc(-c2cnc3cnc(-c4cccc(OC(C)C)c4)cn23)cc1 | 43.6 µM | 95 µM | 6.18% (active)
Cn1c(=O)c2c(S(C)(=O)=O)snc2n(C)c1=O | 60 µM | 91.5 µM | -0.615% (active)
N=C(N)Nc1ccc(-c2ccc(-c3ccc(N=C(N)N)c(Cl)c3)o2)cc1Cl | 61.6 µM | 88.5 µM | -8.11% (active)
O=C(Nc1cccc(Cl)c1)c1cnc(N2CCN(c3ccncc3)CC2)c(Cl)c1 | 9.3 µM | 19.6 µM | 6.08% (active)

Compound | IC50 [1] | IC90 [2] | percent growth [3]
COc1cccc(-c2nc3c(N4CCCC4)cccc3n2CC2CCCN2)n1 (configuration not stated) | 37.4 µM | 84 µM | -0.727% (active)
OCc1ccc(-c2cncc(Nc3cccc(Cl)c3)c2)cc1 | 63.6 µM | 98.2 µM | 7.76% (active)
Cc1cc(C)n(-c2ccc(NC(=O)C3CCN(Cc4cnc(C)s4)CC3)cc2)n1 | 48.8 µM | 92.5 µM | 1.64% (active)
COC(=O)C1=C(C)NC(C)=C(C(=O)OC(C)C)C1c1cccc2nonc12 (configuration not stated) | 45.1 µM | 87.6 µM | -1.92% (active)
CCOc1ccc(-c2nc(CNCCc3ccc(F)cc3)cs2)cc1 | 10.4 µM | 19.6 µM | 3.57% (active)
COc1ccc(OC)c(NCc2ccc3nc(N)nc(N)c3c2Cl)c1 | 2.3 µM | 4.7 µM | -0.467% (active)
Clc1ccc(Cl)c(CO[C@H]2CCCC[C@@H]2n2ccnc2)c1 | 14.2 µM | 67.5 µM | 1.03% (active)
O=C(c1ccc(F)cc1)N(CCNc1ccccc1)c1ccccc1 | 66.8 µM | 100 µM | 6.35% (active)
CC(C)(C)C1CCC(CC2=C(O)C(=O)c3ccccc3C2=O)CC1 (configuration not stated) | 66.8 µM | 92.7 µM | -0.835% (active)
CCCCc1ccc(C(=O)Nc2nccc3ccccc23)nc1 | 54.6 µM | 86 µM | -1.16% (active)
O=C1COCc2ccc(Br)cc2N1Cc1ccc(C(F)(F)F)cc1 | 45 µM | 95.4 µM | 9.1% (active)
Cc1nc(-c2cccc(NCc3ccccc3)c2)[nH]c1C | 64 µM | 93.6 µM | 1.75% (active)
CC1=NN(c2nc3ccccc3s2)C(=O)C1Cc1cccc2ccccc12 (configuration not stated) | 62.1 µM | 93 µM | 1.31% (active)
CN1CCCC1CCO[C@](C)(c1ccccc1)c1ccc(Cl)cc1 (some centres not stated) | 9.85 µM | 18.3 µM | -0.386% (active)
Oc1c(I)cc(I)c2cccnc12 | 2.55 µM | 4.65 µM | -2.46% (active)
COc1cccc(-n2nnnc2S(=O)(=O)Cc2ccccc2)c1 | 45.7 µM | 90 µM | 1.14% (active)
CC(Oc1ccccc1)C(=O)Nc1nc(-c2ccccn2)cs1 (configuration not stated) | 10.1 µM | 18.5 µM | 1.36% (active)
Cc1cc(C)nc(-n2nc(C)cc2Nc2ccccc2)n1 | 58.1 µM | 91.3 µM | -0.531% (active)
O=C(Nc1cccc(-c2ccc(NCCCN3CCCC3)nc2)c1)c1ccccc1 | 53.1 µM | 90.9 µM | -1.11% (active)
CN1CCN(c2nccc3[nH]c(-c4cccc(F)c4)cc23)CC1 | 50.5 µM | 93 µM | 3.26% (active)
NCC(c1cccs1)S(=O)(=O)c1ccccc1 (configuration not stated) | 53.9 µM | 91.8 µM | 1.47% (active)
COc1ccc(C2=NN(C3CCCCCC3)C(=O)C2(C)C)cc1OCCCCOc1ccc(-c2nn[nH]n2)cc1 | 50.9 µM | 90.9 µM | 0.849% (active)
C[C@H](C(N)=O)N1CCCC[C@H]1c1ccc(OCc2cccc(F)c2)cc1 | 64.2 µM | 94.4 µM | 2.85% (active)
N=C(N)Nc1ccc(-c2ccc(-c3ccc(NC(=N)N)cc3Cl)o2)c(Cl)c1 | 11.4 µM | 17.8 µM | -6.7% (active)
